High-throughput results as filed in PubChem.
Rows were chosen to be rich in hits. Some 4.1% of all compounds tested hit in one or more screens of this group.
ALR H2O2 inh: inhibitors of human sulfhydryl oxidase ALR; P55789; purified ALR, DTT oxidation, H2O2 HRP-luminol luminescence; inhibition, % (no concentration beside the values); 290,000 tested, 3.8% active;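 active = mean replicate inhibition above about 79%, with every replicate also reaching it, limit read from the data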
Target sequence (P55789 whole entry, looked up): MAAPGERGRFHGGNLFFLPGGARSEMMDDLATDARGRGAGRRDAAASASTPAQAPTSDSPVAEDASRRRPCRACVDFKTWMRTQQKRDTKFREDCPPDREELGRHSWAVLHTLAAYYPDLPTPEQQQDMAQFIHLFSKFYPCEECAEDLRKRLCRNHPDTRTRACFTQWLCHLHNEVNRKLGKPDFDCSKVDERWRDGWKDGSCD
F508del corr: correctors of CFTR F508del function in bronchial epithelial cells. CFBE cells, YFP halide quenching; stimulated with forskolin plus potentiator P3; % fluorescence drop versus neutral controls. activity (quench increase), % at 7.58 µM. 350,000 tested, 0.36% active;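 active = mean added fluorescence quench of at least 8% versus neutral control, with both replicates also reaching 8%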;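 note: cells transiently co-express mutant CFTR-F508del with the halide-sensitive YFP; corrector assay measuring rescue of mutant channel to the surface after 24 h compound exposure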
Casp6 inh: caspase-6 (human) enzyme inhibition; P55212; purified caspase-6, Z-VEID-R110 cleavage fluorescence; inhibition, % at 12.5 µM; 350,000 tested, 0.53% active; AID 686996;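 active = mean inhibition across replicates at least about 35%, with every replicate also reaching that limit, limit read from the data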;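 note: 0% = median of neutral control wells and 100% = no fluorescence left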
Target sequence (P55212 24-179 limits assumed): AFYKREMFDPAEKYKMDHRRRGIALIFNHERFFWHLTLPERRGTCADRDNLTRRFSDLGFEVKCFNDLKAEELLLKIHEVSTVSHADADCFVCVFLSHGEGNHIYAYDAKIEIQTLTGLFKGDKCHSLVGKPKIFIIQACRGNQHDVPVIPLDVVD
Target sequence (P55212 194-293 limits assumed): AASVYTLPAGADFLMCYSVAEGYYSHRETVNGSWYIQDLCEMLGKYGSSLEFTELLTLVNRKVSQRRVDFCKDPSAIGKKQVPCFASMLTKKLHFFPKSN
Env fusion inh: HIV envelope-mediated fusion inhibition. HeLa-JRFL Env/CEM21 cell fusion, luciferase. 360,000 tested, 1.1% active. inhibition, % at 12.3 µM;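 active = mean replicate inhibition score of at least 50 and every replicate individually at or above 50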;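 note: 0% = plate neutral controls and 100% = maraviroc near 300 nM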
NSD2 HMT inh: NSD2 (human) methyltransferase inhibition; O96028; NSD2 peptide methylation, AlphaScreen, 120 min; inhibition, % at 12.5 µM; 310,000 tested, 0.54% active; AID 743445; in the data active = inhibition above about 50%
PglD DTNB: inhibitors of Campylobacter jejuni PglD acetyltransferase; inhibition, % at 12.5 µM; purified PglD enzyme, DTNB colorimetric CoA detection; 360,000 tested, 0.098% active; in the data active = inhibition above about 16%, passing the limit was not always enough
* hit, by the source's call; u = inconclusive; x = no result shown; ! = not confirmed by another sample; [ ] = remark or other dose.

SMILES | ALR H2O2 inh | F508del corr | Casp6 inh | Env fusion inh | NSD2 HMT inh | PglD DTNB
CCSc1cc(C)nc2c(-c3ccc(Cl)cc3)c(C)nn12 | 3 | 0 | -6 | x | 1 | 6
COc1ccc2c(c1)C(=O)[C@@H](O)[C@H](c1ccc(OC)c(Br)c1)O2 | -2 | x | x | x | x | 6
COc1ccc(/C=N/Nc2cc(N(C)C)nc(N(C)C)n2)cc1 | 2 | x | 8 | -1 | 33 | x
O=C(NC1CC(=O)N(c2ccccc2)C1)C(=O)c1c[nH]c2ccccc12 (stereo not given) | -1 | 1 | 0 | 62* | 6 | -3
Cc1cccc(C)c1-n1nnnc1C(c1ccnc2ccccc12)N(Cc1ccccc1)Cc1ccccc1 (stereo not given) | x | -3 | -4 | 90* | x | x
Cc1ccc2cc3cc(C(=O)NCCN4CCOCC4)oc3nc2c1 | 6 | x | x | 59* | -3 | 3
O=C(CN1CCN(c2ccccn2)CC1)Nc1ccc([N+](=O)[O-])cc1C(=O)Nc1ccccc1F | 8 | -2 | 1 | 60* | 2 | 4
C[C@@H]1CN([C@H](C)CO)S(=O)(=O)c2ccc(Br)cc2O[C@H]1CN(C)C(=O)C1CCC1 | x | 1 | x | 8[16.7 µM] | x | x
COc1ccc(-c2n[nH]c(=S)n2C2CCCCC2)cc1 | 89* | x | x | x | 2 | x
O=C(C[C@H]1C[C@@H]2c3cc(NC(=O)C4CCC4)ccc3O[C@@H]2[C@@H](CO)O1)NCC(F)(F)F | x | 1 | -2 | 88*[16.7 µM] | x | -1
CSc1ccccc1NC(=O)CN(C)C(=O)/C=C/c1ccccc1 | 2 | 2 | 36* | 3 | 11 | 7
COc1cccc(S(=O)(=O)N2CCC3(CC2)CN[C@@H](CO)c2[nH]c4cc(OC)ccc4c23)c1 | x | 0 | x | x | x | x
C[C@H](CO)N1C[C@H](C)[C@H](CN(C)S(=O)(=O)c2cccs2)Oc2ccc(NC(=O)CCC(F)(F)F)cc2C1=O | x | -1 | 2 | x | x | -3
O=C(C[C@H]1CC[C@@H]2[C@H](COC[C@H](O)CN2C(=O)c2ccc(F)cc2)O1)Nc1ccc(-c2ccccc2)cc1 | x | -4 | 1 | -11[16.7 µM] | x | 2
C[C@H]1CCCCO[C@@H](CN(C)Cc2ccc(C(F)(F)F)cc2)[C@@H](C)CN([C@@H](C)CO)C(=O)c2cc(NC(=O)Nc3cccc4ccccc34)ccc2O1 | x | 1 | x | 61*[16.7 µM] | x | -1
O=C(O)CN1C(=O)/C(=C\c2cc(Br)ccc2OCc2ccc(Cl)cc2)SC1=S | 98* | 0 | 77* | -8 | 19 | -5
C[C@@H]1CCCCO[C@H](CN(C)C(=O)Nc2cccc3ccccc23)[C@@H](C)CN([C@@H](C)CO)C(=O)c2cc(NS(=O)(=O)c3ccccc3)ccc2O1 | x | -1 | 2 | x | x | x
CCCC(=O)Nc1ccc(C(=O)NCc2ccccn2)cc1 | -6 | 2 | 2 | 4 | 0 | x
O=C(c1nnsc1S(=O)c1ccc(Cl)cc1)N1CCOCC1 (stereo not given) | x | 1 | 4 | -3 | 25 | 2
CCCCN(C)S(=O)(=O)c1ccc(C(=O)Nc2nnc(-c3ccco3)o2)cc1 | 84* | 1 | 4 | 11 | x | 6
O=C1CN(S(=O)(=O)c2ccccc2)C[C@@H]2[C@H](c3ccc(C#Cc4ccccc4)cc3)[C@H](CO)N12 | x | 5 | -2 | x | x | x
C[C@@H]1CN([C@H](C)CO)C(=O)c2cc(N(C)C)ccc2O[C@@H]1CN(C)S(=O)(=O)c1ccc(F)cc1 | x | 1 | 0 | x | x | 8
CN1C(=O)/C(=C2/C=Cc3ccccc3N2CCCS(=O)(=O)O)SC1=S | 84* | x | x | x | 21 | 0
COc1ccccc1CNC(=O)c1cc(-c2ccccc2C)n(CC2CC(c3cccc([N+](=O)[O-])c3)=NO2)n1 (stereo not given) | 0 | 2 | 1 | 60* | x | -5
C[C@@H]1CN([C@H](C)CO)S(=O)(=O)c2ccc(C3=CCCCC3)cc2O[C@@H]1CN(C)S(=O)(=O)c1ccc(F)cc1 | x | -4 | -3 | 58*[16.7 µM] | x | -3
SMILES | ALR H2O2 inh | F508del corr | Casp6 inh | Env fusion inh | NSD2 HMT inh | PglD DTNB
Cc1nc2ccc(NC(=O)c3ccco3)cc2nc1C | 99* | -3 | 0 | -4 | -1 | x
C[C@H]1CN([C@@H](C)CO)C(=O)c2cc(C3=CCCCC3)cnc2O[C@@H]1CN(C)Cc1cccnc1 | x | -1 | -2 | -17[16.7 µM] | x | 5
O=C(NCCCN1CCCC1=O)c1cc(S(=O)(=O)N2CCOCC2)ccc1Cl | -3 | 2 | 4 | 15 | 0 | 12
Cc1cc(NS(=O)(=O)c2ccc(NC(=O)CSc3nc4ncc(Br)cc4[nH]3)cc2)nc(C)n1 | 99* | 2 | 5 | 8 | 3 | -3
CCNC(=O)[C@@H]1[C@@H](CO)[C@@H]2Cn3c(ccc(-c4ccccc4F)c3=O)[C@H]1N2S(C)(=O)=O | x | 0 | 1 | x | x | x
C[C@@H]1CCCCO[C@@H](CN(C)C(=O)Nc2ccc(F)cc2)[C@H](C)CN([C@H](C)CO)C(=O)c2cc(NC(=O)Nc3ccccc3)ccc2O1 | x | 5 | -5 | -30[16.7 µM] | x | -1
Cc1noc(C)c1S(=O)(=O)Nc1ccc2c(c1)C(=O)N([C@H](C)CO)C[C@@H](C)[C@H](CN(C)S(=O)(=O)c1ccccc1)O2 | x | 0 | 1 | x | x | 5
Cc1ccc(C(=O)n2nnc3ccccc32)cc1 | 15 | x | x | x | x | x
CCC(=O)N1CCN=C1SCc1ccc(Cl)cc1 | 98* | x | x | x | 15 | 3
O=C(O)CN1C(=O)/C(=C\c2cc([N+](=O)[O-])ccc2OCc2ccccc2Cl)SC1=S | u | -4 | 36* | -3 | x | -6
CC(=O)N1CCN(c2ccc(NCc3cccs3)cc2)CC1 | 99* | x | x | -19 | -4 | -1
O=C(c1ccc(Cl)cc1)C(CN1CCCCC1)c1ccccc1 (stereo not given) | 97* | -5 | -4 | -107 | 3 | 0
CC(=O)N1CC2(C1)[C@H](c1ccc(-c3ccc(C#N)cc3)cc1)[C@@H](CO)N2CCC(F)(F)F | x | 5 | 5 | x | x | x
COCC(=O)N1CC2(C1)CN(Cc1cc(F)ccc1F)[C@H](CO)c1[nH]c3cc(OC)ccc3c12 | x | 0 | 0 | x | x | x
COC(=O)[C@]1(Cc2ccccc2)N[C@H](CN(C)S(=O)(=O)c2ccc(C(F)(F)F)cc2)[C@@H]2C(=O)N(Cc3ccccc3)C(=O)[C@@H]21 | 0 | -1 | 4 | 69* | x | -4
